Compound activity deposited in PubChem by National Center for Advancing Translational Sciences (NCATS).
Shown are actives, neighbours in structure and some others; about 6.1% of the full set was active somewhere.
D1 potentiator – human D1 dopamine receptor positive modulation | 360,000 tested, 0.036% active | P21728 | HEK293 TREx D1 cells, calcium flux, dopamine EC20 potentiation | potentiation, % at 10 µM; in the data active = potentiation above about 30%; also: 0% is about no effect
ERG Ets-DNA blk – ERG Ets/DNA interaction inhibition; P11308; fluorescence polarization, His-ERG Ets domain / labelled DNA; Potency, µM (highest dose often 76.9 µM), for inactives: at the top dose FP activity, negative = inhibition, usual class: inhibitors; 370,000 tested, 0.028% active; AID 624246; active = well fitted inhibition curve with a large enough effect in the polarisation, with a control signal flat; the % refers to the polarisation;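 also: polarization taken with two DNA probes labelled with fluorescein and Texas red; potency is read from the fitted curve at half-maximal effect; % of control where 0% means no effect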
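His-tagged ERG Ets domain (1 uM in the protein solution; 300mM KCl, 50mM Tris-HCl, 1mM EDTA, 1mM DTT, pH 7.5) received compound, then a probe mix of 5 nM fluorescein-DNA and 100nM Texas-615-DNA. Fluorescence polarization was read for both dyes.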
D1 antag – blocks dopamine activation of the human D1 receptor. activity change, negative = inhibition, % at 10 µM. AID 504652. P21728. 360,000 tested, 3.2% active. HEK293 TREx D1 cells, calcium flux, dopamine EC80; hits give low values; in the data active = activity change below about -30%; also: % is scaled to controls: 0 for no effect and ±100 for the full control effect
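Inducible Hek293 Trex D1 cells (tetracycline, overnight, 30 C). Calcium dye 30–90 min RT. Antagonist mode: EC80 dopamine added after 180 s compound read.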
DRD3 antagonist – antagonists of human D3 dopamine receptor. P35462. D3R cells, DiscoveRx beta-arrestin luminescence, antagonist mode; hits give low values. max response, negative = inhibition, %. 360,000 tested, 2.5% active. AID 652054; in the data active = max response below about -50%; also: % is scaled to controls: 0 for no effect and ±100 for the full control effect
Target sequence (P35462 whole entry, looked up): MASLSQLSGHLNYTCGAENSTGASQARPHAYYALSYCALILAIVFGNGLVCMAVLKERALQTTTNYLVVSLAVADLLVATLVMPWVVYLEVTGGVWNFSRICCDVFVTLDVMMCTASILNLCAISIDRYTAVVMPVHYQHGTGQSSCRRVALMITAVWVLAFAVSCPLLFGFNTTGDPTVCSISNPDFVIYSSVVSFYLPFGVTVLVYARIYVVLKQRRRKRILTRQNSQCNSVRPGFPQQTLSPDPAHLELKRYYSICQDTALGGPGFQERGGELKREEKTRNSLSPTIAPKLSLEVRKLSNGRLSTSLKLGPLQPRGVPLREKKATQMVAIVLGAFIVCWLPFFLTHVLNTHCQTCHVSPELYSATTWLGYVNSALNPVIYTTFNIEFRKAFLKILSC
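Cells expressing the human receptor were seeded at 1500 cells/well, incubated overnight at 37 degrees C in 5% CO2, then exposed to library compounds with dopamine controls for 90 minutes at 37 degrees C before luminescent detection.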
D1 agonist – human D1 receptor agonism; HEK293 T-REx D1 cells, calcium flux, agonist mode; 360,000 tested, 1% active; P21728; activation, % at 2 µM; in the data active = activation above about 30%; also: 0% is about no effect
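Inducible HEK293 T-REx D1 cells, force-coupled to calcium signalling, were plated at 4000 cells/well with tetracycline and held overnight at 30 C. After no-wash calcium dye loading, compound-evoked calcium rise over 180 s flagged agonists.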
D3 ag – activates the human D3 dopamine receptor; 410,000 tested, 0.58% active; P35462; D3R DiscoveRx beta-arrestin cells, luminescence, 90 min; max activation, %; in the data active = max activation above about 30%; also: 0% is about no effect
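Cells at 1500/well, incubated overnight, then treated with pinned compounds (dopamine as control) for 90 min at 37 degrees C. DiscoveRx reagent added for 30 - 60 minutes at room temperature; luminescence read.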
Starred values were filed as active, the others as inactive.

`COc1cccc(OC)c1OCCN1CCC(C(=O)NC(c2ccc3c(c2)OCO3)c2ccccn2)CC1` (stereo unspecified) gave DRD3 antagonist -78* and D3 ag -29.
Screening Cc1ccc(C)c(N2CCN(C(=O)c3cc4c(=O)n(Cc5cccs5)ccc4nc3C)CC2)c1 returned D1 potentiator -3, ERG Ets-DNA blk 0%, D1 antag 23, D1 agonist 3 and D3 ag -5.
For Cc1c(NC(=O)c2ccc(N(C)S(C)(=O)=O)cc2)c(=O)n(-c2ccccc2)n1C the results were D1 potentiator 0, ERG Ets-DNA blk 5%, D1 antag 8, DRD3 antagonist -5, D1 agonist 8 and D3 ag 5.
Screening COc1ccc(Nc2sc(C(=O)c3ccc(Cl)cc3)c(N)c2C(=O)Nc2ccccc2OC)cc1 returned D1 potentiator 2, ERG Ets-DNA blk 0%, D1 antag -50*, DRD3 antagonist -60*, D1 agonist 78* and D3 ag -2.
`Cc1cc(CNC(=O)c2cccc(OC3CCN(S(=O)(=O)N(C)C)CC3)c2)on1` gave D1 potentiator -10, ERG Ets-DNA blk -3%, D1 antag -39*, DRD3 antagonist 17, D1 agonist 9 and D3 ag -8.
Cc1ccc(NS(=O)(=O)c2ccc3c(c2)CCN3C(=O)CCC(=O)O)cc1Cl was read as D1 potentiator -24, ERG Ets-DNA blk -2%, D1 antag 0, DRD3 antagonist -6, D1 agonist 40* and D3 ag 0.
NC(=O)C1(N2CCCCC2)CCN(CC(=O)Nc2cc(Cl)ccc2Cl)CC1 was read as D1 potentiator -6, ERG Ets-DNA blk 4%, D1 antag -13, DRD3 antagonist -88*, D1 agonist -1 and D3 ag -62.
`COc1ccc(NC(=O)c2ccc3c(c2)OCO3)cc1` gave D1 potentiator -1, ERG Ets-DNA blk 1%, D1 antag 13, DRD3 antagonist -11, D1 agonist 5 and D3 ag -4.
`CCOc1ccc(-c2nc(CSCC(=O)NC3CC3)c(C)o2)cc1` gave D1 potentiator 1, ERG Ets-DNA blk -8%, D1 antag -28, DRD3 antagonist 11, D1 agonist 0 and D3 ag -4.
`CCOc1ccc(NC(=O)c2c(C)oc3nc(C)nc(N4CCCC4)c23)cc1` gave D1 potentiator -3, ERG Ets-DNA blk 4%, D1 antag -9, D1 agonist 0 and D3 ag 7.
CN(C(=O)COC(=O)c1ccccc1OCc1ccc(F)cc1)C1CCS(=O)(=O)C1 (stereo unspecified) was read as D1 potentiator -6, ERG Ets-DNA blk 0%, D1 antag -31*, DRD3 antagonist 5, D1 agonist -1 and D3 ag 3.
For NC(=O)C1CCN(c2nc(-c3cccnc3)cs2)CC1 the results were D1 potentiator 8, D1 antag 5 and D1 agonist 4.
Screening CCn1c(CC(=O)Nc2ccc(Cl)c(Cl)c2)nnc1SCc1ccc(C)cc1 returned D1 potentiator -11, ERG Ets-DNA blk -1%, D1 antag -1, DRD3 antagonist -93*, D1 agonist 1 and D3 ag 7.
`COc1ccc(N(CC(=O)N/N=C/c2cccc(OC)c2OC)S(=O)(=O)c2ccccc2)cc1` gave D1 potentiator -4, ERG Ets-DNA blk -14%, D1 antag -5, DRD3 antagonist 14, D1 agonist 3 and D3 ag -1.
Screening COc1ccc(F)cc1S(=O)(=O)Nc1ccc2c(c1)CCCN2C(=O)c1cccs1 returned D1 potentiator 0, ERG Ets-DNA blk 1%, D1 antag 22, D1 agonist 4 and D3 ag 7.
